# DAX1 inh-1 = inhibitors of DAX1 repression of SF-1 activated StAR promoter; 370,000 tested, 1.1% active; inhibition, % at 6.8 µM; HEK293T StAR-luciferase reporter, SF-1/DAX-1 repression relief; AID 652010;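 active means inhibition above the mean over all tested compounds plus 3 SD, cut at about 3.6% in these data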;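 further: 0% = DAX-1 cells with DMSO and 100% = cells lacking DAX-1 with DMSO; higher inhibition means more luminescence from relief of DAX-1 repression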
# hcDAF-12 act = activates DAF-12 receptor from parasite H. contortus; HEK293 hcDAF-12 lit1-tk-luc reporter, luminescence; 0% DMSO, 100% Δ7-dafachronic acid; activation, % at 6.8 µM; 370,000 tested, 1.4% active;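 active means activation above the mean of all tested compounds plus 3 SD, cut at about 5.5% in these data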;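 further: 100% = response to 3 µM Δ7-dafachronic acid high control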
# DAX1 inh-2 = inhibitors of human orphan nuclear receptor DAX1 (NR0B1). P51843. HEK293 Gal4-DAX1 luciferase reporter, luminescence. inhibition, % at 6.75 µM. 340,000 tested, 0.99% active;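 active means inhibition above the mean over all tested compounds plus 3 SD, cut at about 4.2% in these data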;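 further: 0% = DAX1-transfected cells with DMSO and 100% = empty-vector control cells with DMSO; inhibition shows as a rise in luminescence from relieved DAX1 repression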
# Target sequence (P51843 207-470 limits assumed): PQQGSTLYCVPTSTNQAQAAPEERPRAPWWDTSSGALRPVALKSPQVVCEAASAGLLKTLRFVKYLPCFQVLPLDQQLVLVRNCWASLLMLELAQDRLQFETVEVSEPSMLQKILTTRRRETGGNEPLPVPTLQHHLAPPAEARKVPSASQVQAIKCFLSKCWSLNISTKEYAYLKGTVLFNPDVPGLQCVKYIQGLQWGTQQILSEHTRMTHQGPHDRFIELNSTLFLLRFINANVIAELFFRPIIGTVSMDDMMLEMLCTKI
# hgDAF12 agonist = activates the H. glycines DAF-12 receptor ligand-binding domain; HEK293 GAL4-hgDAF12 UAS-luciferase reporter, agonist luminescence; normalized to butyrate control; activation, % at 6.8 µM; 370,000 tested, 1.8% active; AID 687014;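 active means activation above a cutoff set at the mean of all screened compounds plus 3 SD, cut at about 10% in these data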;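 further: 0% = DMSO wells and 100% = sodium butyrate wells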
# ssDAF12 agonist = S. stercoralis DAF-12 activation, primary screen; HEK293 ssDAF-12/GRIP1 lit1-tk-luc reporter, luminescence; % of 3 µM dafachronic acid response; activation, % at 6.8 µM; 370,000 tested, 1% active; AID 652126;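 active means activation above the mean over all tested compounds plus 3 SD, cut at about 0.9% in these data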;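 further: 0% = DMSO-only wells and 100% = 3 µM delta7-dafachronic acid wells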
# DAX1 conf = NR0B1 (human) inhibition, confirmation | shares compounds with DAX1 inh-1 | 2,400 tested, 87% active | HEK293T StAR-promoter luciferase reporter, SF-1/DAX-1 repression | inhibition, % at 6.8 µM;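 active means inhibition above the average of every tested compound plus 3 SD, cut at about 3.8% in these data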;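 further: 0% = DAX-1 cells with DMSO and 100% = no DAX-1 control cells with DMSO; active compounds raise luminescence by relieving repression of the StAR reporter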
# SF1 mutant ctr = nonselective inhibitor or artifact in SF-1 mutant DAX1 counter-screen; shares compounds with DAX1 inh-1; HEK293 StAR-luciferase, SF-1 AF2 mutant, luminescence; inhibition, % at 6.8 µM; 2,400 tested, 78% active; AID 652136;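 active means inhibition above the mean of all tested compounds plus 3 SD, cut at about 3% in these data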;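 further: 0% = DAX-1 transfected cells with DMSO and 100% = cells without DAX-1 with DMSO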
# The depositor's hits bear a star; x = not tested or not shown. Sampled rows, rich in hits. Any-hit rate of the full collection: about 4.1%.
SMILES,DAX1 inh-1,hcDAF-12 act,DAX1 inh-2,hgDAF12 agonist,ssDAF12 agonist,DAX1 conf,SF1 mutant ctr
COC(=O)c1cc(-c2cc(Cl)ccc2OC)c(=O)n2c1CCC2,-0.2,-3.2,x,-3.8,-1.2,x,x
CC(C)(C)c1ccc(C(=O)Nc2nnc(SCC(=O)NCC3CCCO3)s2)cc1 (centres undefined),11.3*,5.5,-0.9,9.7,-0.2,8.9*,6.1*
CCCOc1cccc(C(=O)Nc2cccc(NC(=O)c3ccco3)c2)c1,-1.4,-1.3,-1.0,-0.4,-0.9,x,x
CCOC(=O)CNC(=O)N(C)[C@H]1C[C@H]2c3[nH]c4c(-c5cccc(C)c5)cccc4c3CCN2C(=O)[C@H]1[C@H](C)O,-0.4,-1.2,x,-3.9,-1.9,x,x
O=C(COc1ccc2ccccc2c1Br)Nc1cccnc1,5.1*,-0.6,0.4,2.0,-0.7,4.2*,1.6
CCCCNCc1nc2ccccc2c(=O)[nH]1,-0.3,-0.6,-0.6,1.5,-0.7,x,x
O=C(Oc1ccccc1)c1ccccc1,-0.6,1.6,0.0,1.7,-0.9,x,x
O=C(Nc1nnc(SCc2ccccc2F)s1)C1=COCCO1,5.8*,3.4,0.4,4.0,-0.2,6.4*,1.9
Cc1nc2ccc(NC(=O)c3cccs3)cc2s1,7.4*,2.7,0.5,8.1,0.1,9.3*,4.7*
COc1ccc(NC(=O)CN(C)C(=O)CCCc2c[nH]c3ccccc23)cc1,-0.1,1.1,-1.3,-0.4,-0.7,x,x
COc1ccc(-c2ccc(OC)cc2)cc1,-0.1,0.8,1.9,1.4,-0.4,x,x
N#CCCn1nnc2ccccc21,0.1,-1.5,0.4,2.3,-0.7,x,x
COc1ccc(-c2cc3nc(C)cc(-c4ccc(OC)cc4)n3n2)cc1,-0.3,1.1,2.3,1.5,0.0,x,x
O=C(O)C1CCN(C(=O)CSc2nc3ccccc3s2)CC1,0.0,1.8,-0.4,0.2,-0.5,x,x
CC(C)C[C@@H]1NC(=O)[C@@H]2CSCCS(=O)(=O)N2C1=O,-0.1,-2.2,x,-0.9,-0.5,x,x
CCCOC1CCCN(C(=O)c2cc(COc3c(F)cccc3F)on2)C1 (centres undefined),4.5*,2.5,1.2,10.0,-0.4,4.4*,5.5*
Cn1cnc2cc(NC(=O)c3ccc(Cl)cc3)ccc21,6.6*,2.4,1.1,11.7*,-0.5,13.5*,6.4*
CCOC(=O)c1c(C)[nH]c(C(=O)COC(=O)C2CC2)c1C,5.2*,0.6,-0.3,6.5,-1.0,3.3,0.1
CCc1ccc2oc(C(=O)Nc3nonc3C)c(C)c2c1,12.0*,4.0,0.6,10.8*,0.2,7.8*,3.6*
COc1ccc2oc(C(=O)NCCc3ccccc3)c(C)c2c1,5.2*,2.8,-2.1,2.5,-0.7,7.1*,-0.4
Cc1ccnc(NC(=O)CCNC(=O)c2ccc(Cl)cc2)c1,5.1*,3.1,0.6,11.3*,-0.5,14.0*,7.0*
Cc1ccccc1-c1nnc2n1N=C(c1ccc(O)c(O)c1)CS2,5.2*,-2.9,x,-7.1,-1.9,20.7*,-7.3
Nc1nc(N)c(N=Nc2ccccc2)c(=O)[nH]1,5.7*,1.4,1.9,4.6,-1.5,5.5*,3.2*
C(=C\c1ccccn1)/c1ccncc1,-0.1,0.3,2.6,2.4,-0.9,x,x
CC(=O)Nc1cccc(-c2cccc3nccn23)c1,5.4*,1.5,x,10.0,-0.6,5.6*,3.7*
CCc1nnc(NC(=O)Nc2ccc(OC)cc2)s1,1.1,0.3,0.0,4.3,-1.1,x,x
CC(C)n1nnnc1C1c2ccccc2C(=O)N1CCc1c[nH]c2ccccc12 (centres undefined),5.5*,2.5,x,5.4,-0.7,2.6,2.3
CCc1ccc(/C=N/Nc2ncnc3nc[nH]c23)cc1,5.2*,3.2,-0.1,10.9*,-0.7,14.1*,1.0
